Source: PubChem BioAssay (EPA / NIEHS)
Results filed as inconclusive are left out. Active and inactive are the calls of the source. How the source made its calls, unless noted: active means hit-call score of the fitted dose curve at least 0.9, where 1 is the maximum; inactive means score below 0.9.

Legend:
[1] = target: Estrogen-related receptor gamma (Homo sapiens) (UniProt P62508); test: ATG_ERRg_TRANS: Attagene TRANS-FACTORIAL HepG2 Assay for human Estrogen-Related Receptor gamma (ERRg) (AID 2282977; active means hit-call score of the fitted dose curve at least 0.9, where 1 is the maximum;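 further: hits increase reporter signal over DMSO so potencies reflect activators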); conditions: HepG2 Attagene TRANS reporter, ERRg transactivation
Estrogen-related receptor gamma (Homo sapiens), sequence (P62508 whole entry, looked up, the tested form may be a part): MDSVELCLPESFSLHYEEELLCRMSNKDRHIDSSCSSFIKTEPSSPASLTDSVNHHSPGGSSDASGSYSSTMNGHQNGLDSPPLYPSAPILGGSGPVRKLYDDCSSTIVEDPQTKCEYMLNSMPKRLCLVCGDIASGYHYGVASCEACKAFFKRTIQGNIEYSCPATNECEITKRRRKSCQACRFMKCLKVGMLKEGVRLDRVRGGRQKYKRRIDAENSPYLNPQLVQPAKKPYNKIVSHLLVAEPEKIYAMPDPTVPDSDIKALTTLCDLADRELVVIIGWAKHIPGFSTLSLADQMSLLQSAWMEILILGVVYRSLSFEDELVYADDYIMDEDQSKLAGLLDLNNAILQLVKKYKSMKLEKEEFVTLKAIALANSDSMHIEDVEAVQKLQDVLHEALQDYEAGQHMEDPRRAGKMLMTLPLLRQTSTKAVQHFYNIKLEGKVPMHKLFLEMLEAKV
Method in brief: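 HepG2 cells transiently transfected with multiplexed GAL4-UAS reporter units and chimeric NR-Gal4 constructs were exposed to test chemicals for 24 h. Reporter mRNA was measured by RT-PCR, 6-FAM primer extension, HpaI digestion and capillary electrophoresis; gain-of-signal versus DMSO.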

[2] = target: Glucocorticoid receptor (Homo sapiens) (UniProt P04150); test: ATG_GR_TRANS: Attagene TRANS-FACTORIAL HepG2 Assay for human Glucocorticoid Receptor (GR) (AID 2282978; active means hit-call score of the fitted dose curve at least 0.9, where 1 is the maximum;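 further: activators score as hits since higher reporter transcript over DMSO is fitted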); conditions: HepG2 Attagene TRANS GR reporter, mRNA transcription
Method in brief: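 In this trans-factorial format, exogenous NR-GAL4 chimeric proteins in transfected HepG2 cells regulate GAL4-UAS reporter transcription. After 24 h treatment, reporter mRNA induction relative to DMSO is read by RT-PCR and capillary electrophoresis.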

[3] = target: Bile acid receptor (Homo sapiens) (UniProt Q96RI1); test: ATG_FXR_TRANS: Attagene TRANS-FACTORIAL HepG2 Assay for Farnesoid X Receptor (FXR) (AID 2282979; active means hit-call score of the fitted dose curve at least 0.9, where 1 is the maximum;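 further: hits raise reporter mRNA above DMSO so AC50 marks FXR activation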); conditions: HepG2 Attagene TRANS FXR-GAL4 reporter transcription
Bile acid receptor (Homo sapiens), sequence (Q96RI1 whole entry, looked up, the tested form may be a part): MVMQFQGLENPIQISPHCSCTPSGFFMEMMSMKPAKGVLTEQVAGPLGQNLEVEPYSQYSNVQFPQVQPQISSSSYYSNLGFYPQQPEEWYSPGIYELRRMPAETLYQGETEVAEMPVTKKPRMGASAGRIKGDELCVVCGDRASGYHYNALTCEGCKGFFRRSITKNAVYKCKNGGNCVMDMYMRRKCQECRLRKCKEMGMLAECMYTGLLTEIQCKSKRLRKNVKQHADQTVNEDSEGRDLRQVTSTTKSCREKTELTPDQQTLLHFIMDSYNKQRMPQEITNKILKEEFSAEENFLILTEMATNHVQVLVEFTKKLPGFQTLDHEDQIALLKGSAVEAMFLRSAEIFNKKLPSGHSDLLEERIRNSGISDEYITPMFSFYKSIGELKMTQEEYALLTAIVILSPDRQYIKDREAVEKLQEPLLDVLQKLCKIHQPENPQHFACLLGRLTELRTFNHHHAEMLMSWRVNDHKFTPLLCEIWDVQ
Method in brief: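 Reporter transcripts from transfected HepG2 cells were measured 24 h after dosing, using RT-PCR with capillary electrophoresis of 6-FAM-labelled fragments. The read-out reflects activity of exogenous FXR-Gal4 chimera on GAL4-UAS units, with induction relative to DMSO.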

[4] = target: Oxysterols receptor LXR-beta (Homo sapiens) (UniProt P55055); test: ATG_LXRb_TRANS: Attagene TRANS-FACTORIAL HepG2 Assay for human Liver X Receptor beta (LXRb) (AID 2282981; active means hit-call score of the fitted dose curve at least 0.9, where 1 is the maximum); conditions: HepG2 Attagene TRANS GAL4-LXRb reporter, mRNA
Oxysterols receptor LXR-beta (Homo sapiens), sequence (P55055 whole entry, looked up, the tested form may be a part): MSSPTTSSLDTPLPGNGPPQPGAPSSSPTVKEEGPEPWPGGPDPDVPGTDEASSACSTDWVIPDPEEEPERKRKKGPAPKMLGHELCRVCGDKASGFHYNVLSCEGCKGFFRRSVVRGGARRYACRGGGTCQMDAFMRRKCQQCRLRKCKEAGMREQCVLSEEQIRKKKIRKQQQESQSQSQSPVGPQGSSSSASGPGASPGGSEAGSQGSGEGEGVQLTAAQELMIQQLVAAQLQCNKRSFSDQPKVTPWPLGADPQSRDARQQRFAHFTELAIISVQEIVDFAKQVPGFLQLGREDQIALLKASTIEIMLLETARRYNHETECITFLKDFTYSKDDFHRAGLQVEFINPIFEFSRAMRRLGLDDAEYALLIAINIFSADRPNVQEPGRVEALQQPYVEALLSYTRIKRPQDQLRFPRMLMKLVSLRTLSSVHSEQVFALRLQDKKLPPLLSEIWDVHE
Method in brief: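 HepG2 cells transiently transfected with multiple reporter transcription units carrying chimeric NR-Gal4 proteins acting on GAL4-UAS reporters; compound exposure 24 h. Reporter mRNA quantified by RT-PCR, 6-FAM labelling, HpaI digestion and capillary electrophoresis; gain of signal versus DMSO.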

[5] = target: Hepatocyte nuclear factor 4-alpha (Homo sapiens) (UniProt P41235); test: ATG_HNF4a_TRANS: Attagene TRANS-FACTORIAL HepG2 Assay for human Hepatocyte Nuclear Factor 4 alpha (HNF4a) (AID 2282982; active means hit-call score of the fitted dose curve at least 0.9, where 1 is the maximum); conditions: HepG2 HNF4a transactivation reporter, mRNA readout
Hepatocyte nuclear factor 4-alpha (Homo sapiens), sequence (P41235 whole entry, looked up, the tested form may be a part): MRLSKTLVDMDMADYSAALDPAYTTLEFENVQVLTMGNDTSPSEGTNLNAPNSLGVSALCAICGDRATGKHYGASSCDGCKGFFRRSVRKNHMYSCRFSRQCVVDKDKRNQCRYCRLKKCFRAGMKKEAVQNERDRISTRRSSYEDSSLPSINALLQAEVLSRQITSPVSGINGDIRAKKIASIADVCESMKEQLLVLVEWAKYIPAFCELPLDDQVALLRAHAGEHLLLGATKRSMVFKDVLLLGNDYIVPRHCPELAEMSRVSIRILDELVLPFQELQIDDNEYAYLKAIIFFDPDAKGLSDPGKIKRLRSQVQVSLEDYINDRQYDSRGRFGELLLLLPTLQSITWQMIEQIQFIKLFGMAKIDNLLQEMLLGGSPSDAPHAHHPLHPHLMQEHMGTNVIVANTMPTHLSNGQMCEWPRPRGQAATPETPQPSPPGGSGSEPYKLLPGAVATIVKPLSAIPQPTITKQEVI
Method in brief: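 HepG2 cells transiently transfected with multiplexed GAL4-UAS reporter units responsive to chimeric NR-GAL4 proteins; compound exposure 24 h. Reporter mRNA quantified by RT-PCR, 6-FAM labelling, HpaI digestion and capillary electrophoresis; gain of signal versus DMSO baseline.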

[6] = ATG_M_32_TRANS: Attagene TRANS-FACTORIAL HepG2 Assay for M32 Transcription Factor (Internal Marker) (AID 2282984; active means hit-call score of the fitted dose curve at least 0.9, where 1 is the maximum;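 further: transcript level of a background control reporter unit measured by RT-PCR and capillary electrophoresis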); conditions: HepG2 Attagene TRANS M32 internal marker reporter
Method in brief: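 HepG2 cells transiently transfected with multiple GAL4-UAS reporter transcription units, dosed for 24 hours; reporter mRNA quantified by RT-PCR, 6-FAM primer extension, HpaI digestion and capillary electrophoresis. Gain-of-signal fitted versus DMSO baseline; internal background-control marker.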

[7] = target: Transcriptional activator Myb (Homo sapiens) (UniProt P10242); test: ATG_Myb_CIS: Attagene CIS-FACTORIAL HepG2 Assay for human Myeloblastosis (Myb) Proto-Oncogene Transcription Factor (AID 2282986); conditions: HepG2 Attagene CIS-FACTORIAL Myb reporter transcription; actives raise or lower the signal
Transcriptional activator Myb (Homo sapiens), sequence (P10242 whole entry, looked up): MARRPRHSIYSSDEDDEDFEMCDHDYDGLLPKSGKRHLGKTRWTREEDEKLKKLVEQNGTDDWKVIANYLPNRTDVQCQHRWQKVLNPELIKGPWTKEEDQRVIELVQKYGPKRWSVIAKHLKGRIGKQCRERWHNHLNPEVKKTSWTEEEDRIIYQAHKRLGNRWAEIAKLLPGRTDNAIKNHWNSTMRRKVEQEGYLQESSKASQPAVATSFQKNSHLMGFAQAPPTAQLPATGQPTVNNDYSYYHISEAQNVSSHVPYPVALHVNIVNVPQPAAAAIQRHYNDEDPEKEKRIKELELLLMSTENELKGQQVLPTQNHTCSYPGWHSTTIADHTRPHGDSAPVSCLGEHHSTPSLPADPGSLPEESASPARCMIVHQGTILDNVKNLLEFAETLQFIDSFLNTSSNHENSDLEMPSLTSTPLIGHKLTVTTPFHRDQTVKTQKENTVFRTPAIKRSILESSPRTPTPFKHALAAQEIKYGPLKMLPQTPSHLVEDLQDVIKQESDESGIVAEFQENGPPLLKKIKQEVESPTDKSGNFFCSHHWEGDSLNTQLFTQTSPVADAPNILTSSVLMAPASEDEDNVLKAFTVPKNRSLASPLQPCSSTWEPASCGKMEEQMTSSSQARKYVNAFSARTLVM
Method in brief: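 Steps: transfect HepG2 with cis-regulated reporter units; dose with chemical for 24 h; isolate RNA, reverse-transcribe, PCR-amplify and FAM-label reporter sequences; digest with HpaI; resolve by capillary electrophoresis. Activity fitted in both directions relative to DMSO.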

[8] = target: Nuclear respiratory factor 1 (Homo sapiens) (UniProt Q16656); test: ATG_NRF1_CIS: Attagene CIS-FACTORIAL HepG2 Assay for human Nuclear Respiratory Factor 1 (NRF1) Orphan Gene (AID 2282987); conditions: HepG2 NRF1 cis-element reporter, Attagene multiplex; actives raise or lower the signal
Nuclear respiratory factor 1 (Homo sapiens), sequence (Q16656 whole entry, looked up, the tested form may be a part): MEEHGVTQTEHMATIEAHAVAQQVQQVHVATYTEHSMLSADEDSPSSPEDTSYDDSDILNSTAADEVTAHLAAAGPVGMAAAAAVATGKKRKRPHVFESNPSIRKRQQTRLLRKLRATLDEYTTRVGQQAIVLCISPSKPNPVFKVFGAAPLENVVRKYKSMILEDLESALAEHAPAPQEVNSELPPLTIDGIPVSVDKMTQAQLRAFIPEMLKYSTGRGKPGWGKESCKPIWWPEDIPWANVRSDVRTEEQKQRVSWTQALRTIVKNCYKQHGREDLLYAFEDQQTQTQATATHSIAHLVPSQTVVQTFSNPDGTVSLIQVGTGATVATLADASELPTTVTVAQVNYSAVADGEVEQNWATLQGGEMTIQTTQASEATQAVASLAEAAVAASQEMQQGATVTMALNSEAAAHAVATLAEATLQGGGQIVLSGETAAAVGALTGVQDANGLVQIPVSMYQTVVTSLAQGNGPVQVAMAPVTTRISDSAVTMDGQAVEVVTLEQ
Method in brief: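 Fluorescence intensity of labelled reporter cDNA fragments, resolved by capillary electrophoresis, served as readout for NRF1 cis-element activity. Transiently transfected HepG2 cells were dosed for 24 hours; activity in either direction was fitted against DMSO negative control.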

[9] = ATG_NFI_CIS: Attagene CIS-FACTORIAL HepG2 Assay for human Nuclear Factor I (NFI) (AID 2282989); conditions: HepG2 cis-regulatory reporter, NFI response element transcription; actives raise or lower the signal
Method in brief: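 HepG2 cells transiently transfected with cis-element-driven multiplexed reporter transcription units, dosed for 24 h. Reporter mRNA quantified by RT-PCR, fluorescent labelling, HpaI digestion and capillary electrophoresis; bidirectional fit versus DMSO baseline.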

[10] = target: Myc proto-oncogene protein (Homo sapiens) (UniProt P01106); test: ATG_Myc_CIS: Attagene CIS-FACTORIAL HepG2 Assay for human Myelocytomatosis (Myc) Proto-Oncogene Transcription Factor (AID 2282990); conditions: HepG2, Attagene cis-reporter transcription factor activity; actives raise or lower the signal
Myc proto-oncogene protein (Homo sapiens), sequence (P01106 whole entry, looked up): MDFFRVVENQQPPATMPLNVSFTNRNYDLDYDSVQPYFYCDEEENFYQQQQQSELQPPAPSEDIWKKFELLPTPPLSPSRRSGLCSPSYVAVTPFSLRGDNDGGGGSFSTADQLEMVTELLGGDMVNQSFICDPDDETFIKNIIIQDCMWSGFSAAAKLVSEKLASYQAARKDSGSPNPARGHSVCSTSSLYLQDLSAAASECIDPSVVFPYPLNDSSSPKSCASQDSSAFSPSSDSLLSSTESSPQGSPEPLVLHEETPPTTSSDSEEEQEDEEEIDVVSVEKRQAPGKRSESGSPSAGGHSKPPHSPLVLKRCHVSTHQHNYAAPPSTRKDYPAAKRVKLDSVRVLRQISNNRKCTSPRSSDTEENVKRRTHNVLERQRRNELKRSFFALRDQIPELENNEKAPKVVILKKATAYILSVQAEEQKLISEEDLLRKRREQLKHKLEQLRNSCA
Method in brief: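 HepG2 cells transiently transfected with multiple cis-promoter-driven reporter transcription units, so endogenous TF activity is read. After 24 h compound exposure, reporter mRNA was quantified by RT-PCR, 6-FAM labelling, HpaI digestion and capillary electrophoresis; bidirectional fit versus DMSO.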

[11] = ATG_NF_kB_CIS: Attagene CIS-FACTORIAL HepG2 Assay for human Nuclear Factor Kappa B (NF-kB) (AID 2282991); conditions: HepG2 Attagene cis-factorial NF-kB reporter mRNA; actives raise or lower the signal
Method in brief: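 Endogenous transcription factor activity in HepG2 was captured via cis-regulated reporter constructs; after 24 h dosing, reporter mRNA was reverse-transcribed, amplified, fluorescently labelled and sized by capillary electrophoresis, with activity fitted bidirectionally relative to DMSO.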

[12] = ATG_NRF2_ARE_CIS: Attagene CIS-FACTORIAL HepG2 Assay for human Nuclear Factor Erythroid 2 Related Factor 2 (NFR2) response to Antioxidant Response Elements (ARE) (AID 2282992); conditions: HepG2 Attagene ARE/NRF2 reporter, transcription factor activity; actives raise or lower the signal;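 on AC50: reporter mRNA level measured by RT-PCR and capillary electrophoresis fluorescence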
Method in brief: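 HepG2 cells transiently transfected with multiplexed cis-element reporter constructs, 24 h after chemical dosing; reporter mRNA quantified by RT-PCR, fluorescent primer extension, HpaI digestion and capillary electrophoresis. Bidirectional fit relative to DMSO.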

[13] = ATG_Oct_MLP_CIS: Attagene CIS-FACTORIAL HepG2 Assay for human Octamer-Binding Transcription Factor (Oct) (AID 2282993); conditions: HepG2 Attagene cis-factorial Oct reporter, mRNA; actives raise or lower the signal
Method in brief: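 HepG2 cells transiently transfected with cis-promoter-driven multiplexed reporter transcription units, dosed for 24 h. Reporter mRNA quantified by RT-PCR, fluorescent labelling, HpaI digestion and capillary electrophoresis; bidirectional fits versus DMSO baseline.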

[14] = target: Cellular tumor antigen p53 (Homo sapiens) (UniProt P04637); test: ATG_p53_CIS: Attagene CIS-FACTORIAL HepG2 Assay for human p53 Transcription Factor (AID 2282994); conditions: HepG2 p53 cis-element reporter, Attagene mRNA; actives raise or lower the signal
Cellular tumor antigen p53 (Homo sapiens), sequence (P04637 whole entry, looked up): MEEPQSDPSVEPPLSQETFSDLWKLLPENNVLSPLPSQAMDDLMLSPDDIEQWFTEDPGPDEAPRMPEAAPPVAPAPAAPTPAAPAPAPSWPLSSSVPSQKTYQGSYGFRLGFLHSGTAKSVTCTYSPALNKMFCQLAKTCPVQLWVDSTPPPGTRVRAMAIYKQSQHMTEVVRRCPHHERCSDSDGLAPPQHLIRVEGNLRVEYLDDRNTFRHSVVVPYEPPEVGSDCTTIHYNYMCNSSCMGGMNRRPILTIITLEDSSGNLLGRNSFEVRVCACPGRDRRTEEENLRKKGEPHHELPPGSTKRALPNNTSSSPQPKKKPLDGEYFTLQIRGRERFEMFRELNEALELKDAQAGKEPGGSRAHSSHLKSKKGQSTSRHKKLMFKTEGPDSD
Method in brief: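 HepG2 cells transiently transfected with cis-regulated multiple reporter transcription units, dosed 24 h. Reporter mRNA measured by RT-PCR, 6-FAM primer extension, HpaI digestion and capillary electrophoresis; bidirectional fit relative to DMSO.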

[15] = ATG_M_06_TRANS: Attagene TRANS-FACTORIAL HepG2 Assay for M06 Transcription Factor (Internal Marker) (AID 2282983; active means hit-call score of the fitted dose curve at least 0.9, where 1 is the maximum;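 further: reporter transcript level by RT-PCR then capillary electrophoresis fluorescence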); conditions: HepG2 Attagene TRANS M06 internal marker reporter
Method in brief: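 Cells: HepG2, transient multi-reporter transfection. Exposure: 24 h. Detection: RT-PCR, 6-FAM labelling, HpaI digestion (2 h, 37 °C), capillary electrophoresis. Baseline: DMSO.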

[16] = target: Oxysterols receptor LXR-alpha (Homo sapiens) (UniProt Q13133); test: ATG_LXRa_TRANS: Attagene TRANS-FACTORIAL HepG2 Assay for human Liver X Receptor alpha (LXRa) (AID 2282980; active means hit-call score of the fitted dose curve at least 0.9, where 1 is the maximum); conditions: HepG2 Attagene TRANS reporter, LXRa transactivation
Oxysterols receptor LXR-alpha (Homo sapiens), sequence (Q13133 whole entry, looked up, the tested form may be a part): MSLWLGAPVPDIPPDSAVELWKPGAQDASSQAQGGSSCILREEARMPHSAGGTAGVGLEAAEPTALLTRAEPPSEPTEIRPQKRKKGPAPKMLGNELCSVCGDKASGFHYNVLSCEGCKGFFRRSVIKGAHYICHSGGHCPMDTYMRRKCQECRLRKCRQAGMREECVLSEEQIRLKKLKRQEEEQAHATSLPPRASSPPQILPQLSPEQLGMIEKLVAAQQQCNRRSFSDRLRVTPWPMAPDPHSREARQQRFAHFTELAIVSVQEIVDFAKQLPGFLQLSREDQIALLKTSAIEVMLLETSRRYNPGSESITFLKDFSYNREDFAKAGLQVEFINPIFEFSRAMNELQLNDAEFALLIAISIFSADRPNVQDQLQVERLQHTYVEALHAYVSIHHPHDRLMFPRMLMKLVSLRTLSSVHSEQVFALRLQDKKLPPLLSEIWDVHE
Method in brief: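 Chemical-induced reporter mRNA measured by RT-PCR with fluorescent labelling and capillary electrophoresis after 24 h dosing of transiently transfected HepG2 cells expressing exogenous NR-Gal4 chimeras; increases scored against DMSO baseline.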

[17] = target: Nuclear receptor subfamily 4 group A member 2 (Homo sapiens) (UniProt P43354); test: ATG_NURR1_TRANS: Attagene TRANS-FACTORIAL HepG2 Assay for human Nuclear Receptor Related Protein 1 (NURR1) (AID 2282985; active means hit-call score of the fitted dose curve at least 0.9, where 1 is the maximum); conditions: HepG2 Attagene TRANS reporter, mRNA readout
Nuclear receptor subfamily 4 group A member 2 (Homo sapiens), sequence (P43354 whole entry, looked up, the tested form may be a part): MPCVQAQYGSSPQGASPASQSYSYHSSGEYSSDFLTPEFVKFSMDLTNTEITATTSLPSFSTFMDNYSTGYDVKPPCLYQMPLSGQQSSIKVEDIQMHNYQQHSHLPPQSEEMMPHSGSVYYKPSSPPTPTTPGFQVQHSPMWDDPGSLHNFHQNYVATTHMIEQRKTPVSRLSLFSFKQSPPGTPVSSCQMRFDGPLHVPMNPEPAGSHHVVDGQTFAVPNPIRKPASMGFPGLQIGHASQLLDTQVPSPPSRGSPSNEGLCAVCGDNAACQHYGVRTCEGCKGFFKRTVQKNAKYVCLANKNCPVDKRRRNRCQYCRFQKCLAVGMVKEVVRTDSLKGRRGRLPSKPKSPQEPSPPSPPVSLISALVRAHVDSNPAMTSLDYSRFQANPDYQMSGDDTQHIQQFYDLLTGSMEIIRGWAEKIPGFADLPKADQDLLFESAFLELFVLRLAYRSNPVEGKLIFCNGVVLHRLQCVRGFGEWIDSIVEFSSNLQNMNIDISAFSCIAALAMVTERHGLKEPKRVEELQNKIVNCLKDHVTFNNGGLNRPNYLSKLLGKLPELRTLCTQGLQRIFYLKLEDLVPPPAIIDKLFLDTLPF
Method in brief: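 HepG2 cells transiently transfected with GAL4-UAS reporter units and chimeric NR-Gal4 constructs; chemical exposure 24 h. Reporter mRNA quantified by RT-PCR, fluorescent labelling and capillary electrophoresis; gain of signal fitted relative to DMSO baseline.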

[18] = BSK_3C_uPAR: BioMAP Diversity Plus: 3C Assay for Urokinase-type plasminogen activator receptor (uPAR) Biomarker Activity (AID 2282998); conditions: BioMAP 3C HUVEC, uPAR biomarker ELISA; actives raise or lower the signal
Method in brief: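 Human umbilical vein endothelial primary cells were exposed to test chemical for 24 h. Cell-surface uPAR was then quantified by ELISA, and responses were fitted bidirectionally against DMSO as negative control and baseline.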

[19] = BSK_3C_VCAM1: BioMAP Diversity Plus: 3C Assay for Vascular cell adhesion molecule 1 (VCAM1) Biomarker Activity (AID 2282999); conditions: BioMAP 3C HUVEC, VCAM1 ELISA, cytokine-stimulated; actives raise or lower the signal
Method in brief: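 Human umbilical vein endothelial cells were dosed with compound for 24 h, after which cell-surface VCAM-1 was quantified by ELISA. Bidirectional curve fitting used DMSO as negative control and activity baseline.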

Measured: AC50

CC(C)OB(OC(C)C)OC(C)C
not listed: [15] | [16] | [17] | [18] | [19]
inactive: all other assays above

COc1ccc2[nH]cc(CCNC(C)=O)c2c1
not listed: [3] | [5] | [7] | [16] | [17] | [18] | [19]
inactive: all other assays above

CN1CCc2cccc3c2[C@H]1Cc1ccc(O)c(O)c1-3
active: [8] 3.59 µM | [12] 5.05 µM
not listed: [5] | [6] | [11] | [17] | [18] | [19]
inactive: all other assays above

CCCCCCCC(=O)N(C)C
not listed: [2] | [3] | [5] | [7] | [11] | [15] | [18] | [19]
inactive: all other assays above

Cc1cc(O)c2c(c1)C(=O)c1cc(O)cc(O)c1C2=O
active: [9] 8.34 µM | [11] 17.4 µM | [12] 4.77 µM | [13] 8.59 µM
not listed: [2] | [3] | [6] | [16] | [18] | [19]
inactive: all other assays above

Cc1cccc(O)c1
not listed: [3] | [4] | [5] | [15] | [16] | [18] | [19]
inactive: all other assays above

O=C(O)c1ccc(C(=O)O)c(C(=O)O)c1
not listed: [3] | [4] | [5] | [14] | [15] | [18] | [19]
inactive: all other assays above

O=C(O)c1ccccc1O
inactive: [1] | [16] | [4] | [6] | [8] | [9] | [10] | [12] | [13]

CCCCOCCOCCOCCO
not listed: [2] | [3] | [15] | [18] | [19]
inactive: all other assays above

Brc1cc(Br)cc(Br)c1
not listed: [7] | [16] | [18] | [19]
inactive: all other assays above

C=C1CC/C=C(\C)CC[C@@H]2[C@@H]1CC2(C)C
active: [12] 100 µM | [18] 33.9 µM | [19] 30.1 µM
not listed: [2] | [4] | [5] | [16]
inactive: all other assays above
